Source: the supplement of paper PMC5940239

Tests used:
[1] = tested on: Madurella mycetomatis MM55; settings: 7 days
[2] = tested on: Madurella mycetomatis MM55; assay: IC90; higher = less potent; settings: 7 days
[3] = tested on: Madurella mycetomatis MM55; assay: percent growth relative to solvent control; higher = less inhibition, active = 20 or less; settings: 100 µM; 7 days

Structure (SMILES): Nc1c2c(nc3sc4c(c13)CCCC4)CCCC2
- IC50 [1]: 9.7 µM
- IC90 [2]: 16.4 µM
- percent growth [3]: -0.0392% (active)

Structure (SMILES): Cc1nn(C)c(C)c1NS(=O)(=O)c1c(Cl)cc(-c2ccnc(N3CCNCC3)c2)cc1Cl
- percent growth [3]: 86% (inactive)

Structure (SMILES): CO[C@@H]1CN(c2ccc(C#CC3(O)CN4CCC3CC4)c(Cc3ccccc3)n2)C[C@H]1O (some centres undefined)
- percent growth [3]: 81.3% (inactive)

Structure (SMILES): CC(C)(C)C(O)C(Oc1ccc(-c2ccccc2)cc1)n1cncn1 (centres undefined)
- percent growth [3]: -0.373% (active)

Structure (SMILES): Cc1nn(Cc2ccccc2)c(Cl)c1C(=O)NC1CCCCCC1
- percent growth [3]: 91.1% (inactive)

Structure (SMILES): CC1COC(Cn2cncn2)(c2ccc(Oc3ccc(Cl)cc3)cc2Cl)O1 (centres undefined)
- percent growth [3]: 0.489% (active)

Structure (SMILES): Cc1cc(C2=NOC(c3cc(Cl)c(F)c(Cl)c3)(C(F)(F)F)C2)ccc1C(=O)NCc1ccc2c(c1)C(C)(C)OB2O (centres undefined)
- percent growth [3]: 124% (inactive)

Structure (SMILES): CO/N=C(\C(=O)OC)c1ccccc1CO/N=C(\C)c1cccc(C(F)(F)F)c1
- IC50 [1]: 1.05 µM
- IC90 [2]: 28.1 µM
- percent growth [3]: 0.385% (active)

Structure (SMILES): Cc1cccc(C(=O)Nc2ccnc(N(C)C3CCN(CC(C)C)CC3)c2)c1
- IC50 [1]: 26.2 µM
- IC90 [2]: 53.4 µM
- percent growth [3]: 1.78% (active)

Structure (SMILES): O=C1O[C@@H](COc2ccon2)CN1c1cc(F)c(C2=CCN(Cc3ccccc3)CC2)c(F)c1
- percent growth [3]: 20.9% (inactive)

Structure (SMILES): CO/C=C(/C(=O)OC)c1ccccc1Oc1cc(Oc2ccccc2C#N)ncn1
- IC50 [1]: 0.6 µM
- IC90 [2]: 20.4 µM
- percent growth [3]: 1.6% (active)

Structure (SMILES): CC1(C)OB(O)c2ccc(C3=NOC(c4cc(Cl)c(F)c(Cl)c4)(C(F)(F)F)C3)cc21 (centres undefined)
- IC50 [1]: 11.7 µM
- IC90 [2]: 19.4 µM
- percent growth [3]: -0.6% (active)

Structure (SMILES): CCc1nn(C)c(C(=O)NCc2ccc(Oc3ccc(C)cc3)cc2)c1Cl
- percent growth [3]: 46.6% (inactive)

Structure (SMILES): O=C1O[C@@H](CO)CN1c1cc(F)c(C2=CCN(Cc3ccccc3)CC2)c(F)c1
- percent growth [3]: 70.2% (inactive)
